High-throughput results deposited in PubChem by several laboratories.
Only some compounds are listed: those with a hit (about 3.1% of all), similar ones and a draw of the others.
SSB-PriA inh: blocks PriA binding to SSB C-terminal tail; hit rate 0.6% among 430,000; AlphaScreen SSBct-PriA binding, biotinylated peptide; inhibition, % at 33 µM; in the data active = inhibition mostly above about 37%, no sharp cut-off; inactive = mostly below about 20%;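 note: plate controls were negative control peptide for no effect and reference peptide for full effect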
BoNT-A LC inh2: blocks Botulinum neurotoxin A light chain protease; multiplex microsphere protease substrate cleavage, flow cytometry; inhibition, % at 10 µM; hit rate 0.17% among 360,000; note: plate controls were buffer without enzyme for full effect and enzyme alone for no effect
BoNT-F LC inh: BoNT F light chain protease inhibition; AID 588497; inhibition, % at 10 µM; Multiplex microsphere protease cleavage assay, flow cytometry; hit rate 0.22% among 360,000; in the data active = inhibition above about 35%, passing the limit was not always enough; inconclusive = no clear call, values can overlap the other calls; note: plate controls were buffer without enzyme for full effect and enzyme alone for no effect
Anthrax LF inh2: blocks Bacillus anthracis lethal factor protease; P15917; AID 588501; multiplex microsphere protease cleavage assay, LF; inhibition, % at 10 µM; hit rate 0.12% among 360,000; note: plate controls were buffer without enzyme for full effect and enzyme alone for no effect
Bead autofluor: flagged as autofluorescent in microsphere protease counterscreen | compound autofluorescence counterscreen, microsphere flow cytometry; active compounds read high | fluorescence intensity (concentration not given with the values) | hit rate 3.1% among 360,000 | AID 624483; in the data active = fluorescence intensity above about 16000; inconclusive = no clear call, values can overlap the other calls
An asterisk follows results filed as active; u = inconclusive; x = not tested or not shown. Cut-off read from the data, not from the text of the source, unless noted: active = inhibition above about 30%; inconclusive = no clear call, values can overlap the other calls; inactive = below that.

SMILES	SSB-PriA inh	BoNT-A LC inh2	BoNT-F LC inh	Anthrax LF inh2	Bead autofluor
CCCN1CCCc2cc(CCNC(=O)C(=O)Nc3ccc(OC)c(OC)c3)ccc21	44	x	x	x	x
C=CCn1c(O)c(C(CC)=NCCCO)c(=O)[nH]c1=O	-9	-1	-3	2	3273
O=C(NC(=S)Nc1cc(Cl)ccc1N1CCOCC1)c1ccc(-c2cccc(Cl)c2)o1	-2	-1	0	0	16940*
Nc1nc(-c2ccccn2)nc(N)c1Cc1ccc(Cl)cc1Cl	54*	-3	-1	-2	3833
CNC(=O)CCc1csc(NC(=O)Nc2cccc(Cl)c2)n1	-5	x	x	x	x
CC1CCN(C(=O)CSCC(=O)Nc2nc(-c3ccc(F)cc3)cs2)CC1	2	x	x	x	x
O=C(Nc1ccc(-c2ccc3nnc(-c4ccccn4)n3n2)cc1)c1ccccc1Cl	82*	x	x	x	x
CCCOc1cc(O)c(-c2n[nH]c(C)c2Oc2ccccc2)cc1CC	11	x	x	x	x
Cc1ccc(CNC(=O)C2CCCN(Cc3cnn(-c4ccccc4)c3-n3cccc3)C2)cc1 (stereo not drawn)	-4	u	-3	-4	21776*
CCCCNc1ccccc1C(=O)OCC(=O)Nc1ccc(S(N)(=O)=O)cc1	-23	6	11	-12	17458*
O=C(NCc1ccco1)c1noc2c1CCCCC2	7	-2	-6	-8	16534*
Oc1c(Cl)ccc2cccnc12	82*	x	x	x	x
COc1ccccc1NC(=O)NC(=O)c1ccccc1	-7	5	u	0	3738
Cc1ccc(Cc2c(-c3cccc(Cl)c3)nc3cc(C)c(Br)c(C)n23)cc1	x	0	-9	2	5438
O=C(Nc1ccccc1N1CCCC1)c1ccccc1F	-9	1	10	-2	3527
COc1nc(N/N=C/c2ccccc2F)nc(N2CCCCC2)n1	x	3	2	0	22376*
O=C(NCc1ccccn1)c1ccc(Cl)cc1Cl	-10	7	8	-3	18047*
O=C(N/N=C/c1ccncc1)c1cc2ccccc2cc1O	x	1	5	0	u
CCC(NC(=O)c1cccc(Cn2nc(C)c([N+](=O)[O-])c2C)c1)c1ccc(C(C)C)cc1 (stereo not drawn)	-8	1	-1	-2	22838*
OCCN(Cc1ccccc1)Cc1ccccc1Cl	-16	u	-1	-3	23592*
Nc1c(C(=O)OCC2CCCO2)c2nc3ccccc3nc2n1Cc1cccs1 (stereo not drawn)	-8	4	-2	-1	2391
CC(=NNC(=O)C(C)Sc1ccccc1)C(C)(C)C (stereo not drawn)	-14	x	x	x	x
O=[N+]([O-])c1ccc(N2CCCC2)cc1N1CCCCC1	97*	x	x	x	x
O=C(CCc1csc(NC(=O)NC2CCCCC2)n1)NCc1ccccc1	-1	x	x	x	x
COc1ccc(OC)c(C(=O)C(=O)c2cc(OC)ccc2OC)c1	-4	0	-12	-4	3825
SMILES	SSB-PriA inh	BoNT-A LC inh2	BoNT-F LC inh	Anthrax LF inh2	Bead autofluor
Fc1cnc(N2CCc3ccccc32)nc1N1CCc2ccccc21	-10	0	-2	-2	16473*
O=C(Cn1cnc2ccccc2c1=O)Nc1ccc2c(c1)CCC2	-6	-1	1	-2	23574*
O=C(NCCCN1CCCC1=O)c1cccc(C(F)(F)F)c1	-3	u	2	3	20148*
C/C(=C\c1ccc(N(C)C)cc1)[N+](=O)[O-]	1	5	0	3	22567*
C=CC[n+]1c(-c2ccc(Br)cc2)csc1NNC(=O)c1ccc(Br)cc1	3	x	x	x	x
CC(CCc1ccccc1)NC(=O)C(=O)NC1CCCC1 (stereo not drawn)	-6	x	x	x	x
Cn1cccc1C(=O)Nc1nc(-c2ccccn2)cs1	85*	1	-16	-4	9145
Cc1oncc1C(=O)N1CC(Oc2nccs2)C1	-13	x	x	x	x
O=C(Nc1cccc(C(F)(F)F)c1)c1n[nH]c(Cn2cncn2)n1	-1	u	-38	u	u
CCCCSc1nc(NCc2ccco2)c2c3c(sc2n1)COC(C)(C)C3	-17	0	-3	-2	16223*
O=C(O)c1ccc(CSc2nnc(Cc3ccccc3)o2)cc1	-7	-3	-2	-5	16912*
O=C(Nc1ccccc1-c1nc2ccccc2s1)[C@@H]1CCCN1S(=O)(=O)c1ccc(F)cc1	-19	x	x	x	x
COc1ccc2nc(SCC(=O)Nc3ccccc3C#N)[nH]c2c1	-18	0	6	-3	2371
CCOC(=O)c1c(C)nc2c(c1-c1cc(OC)c(OC)c(OC)c1)C(=O)c1ccccc1-2	-6	u	5	-1	19026*
Cc1nn(Cc2c(F)c(F)c(F)c(F)c2F)c(C)c1NC(=O)c1c([N+](=O)[O-])cnn1C	-12	2	2	-4	22419*
COc1cccc(C(=O)Nc2cc(C)nn2-c2nc3c(cnn3-c3cccc(C)c3C)c(=O)[nH]2)c1OC	94*	x	x	x	x
O=[N+]([O-])c1ccc(N2CCOCC2)cc1N1CCCCC1	14	0	-4	-4	4284
O=C(Nc1cc(-c2cccs2)no1)c1ncc(-c2ccc(F)cc2)o1	-4	x	x	x	x
c1ccc(-c2cn3c(n2)SCC3)cc1	8	x	x	x	x
O=C(Nn1cnc2c(cnn2-c2ccc(F)cc2)c1=O)c1ccc(-c2ccccc2)cc1	-11	x	x	x	x
COC(=O)CS[C@H]1CCN(C(=O)C2CC2)C1	-5	x	x	x	x
CC(C)Sc1nc2ccccc2n1CC(=O)NCc1ccc2c(c1)OCO2	8	u	3	-1	22521*
C#CCn1c(=NC(=O)CSCC(=O)NC2CCCCC2)sc2ccccc21	43*	x	x	x	x
COc1ccc(C=NNC(=S)Nc2cccc(C(=O)O)c2)cc1OC	-3	x	x	x	x
Cc1cc(Br)cn2ccnc12	-28	-4	-4	0	22557*
SMILES	SSB-PriA inh	BoNT-A LC inh2	BoNT-F LC inh	Anthrax LF inh2	Bead autofluor
CN1CCN(S(=O)(=O)c2cccc(C(=O)Nc3nc(-c4ccccn4)cs3)c2)CC1	124*	x	x	x	x
CCOC(=O)CSc1nnc(-c2nnc(SCC(=O)OCC)n2CC)n1CC	-11	11	14	5	16806*
N#CC1=C(N)N(c2ccccc2)C2=C(C(=O)CCC2)C1c1ccsc1 (stereo not drawn)	7	0	-3	1	16252*
CCOc1cc(C(=O)Nc2ccccc2NC(=O)c2cc(OCC)c(OCC)c(OCC)c2)cc(OCC)c1OCC	-8	x	x	x	x
CCCC(c1nnnn1CCOC)N(Cc1cc2cc(C)c(C)cc2[nH]c1=O)CC1CCCO1 (stereo not drawn)	-15	0	-1	1	16616*
CCN(Cc1ccccc1)S(=O)(=O)c1ccc(C(=O)N(CCCN(C)C)c2nc3cc4c(cc3s2)OCO4)cc1	35	-6	-13	-3	7283
CCOC(=O)c1c(NC(=O)CSc2nnc(-c3ccccc3)o2)sc(C(C)=O)c1C	-1	1	-13	-5	3371
CCCN1CCCc2cc(CCNC(=O)CCc3ccc(OC)cc3)ccc21	66*	x	x	x	x
COc1ccc2c(C)cc(SCC#N)nc2c1	-23	2	-3	-2	16543*
COc1cccc2cc(C(=O)NCC3CCCO3)c(=O)oc12 (stereo not drawn)	-5	-1	-5	-2	3351
